# The other results are listed elsewhere or left out. Activity calls are given as the source filed them.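 How the source made its calls: active means mean activity change at or below -40% when tested at 20 µM; inactive means the rest.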
# Test: Rh110 fluorescence interference by putative Apaf-1 activators, confirmation, artefact control for Apaf-1 activator project, biochemical, 20 µM (AID 504616)
# Conditions: quenched caspase reaction, Ex480/Em540, at 20 µM
row,Structure (SMILES),fluorescence interference (activity change)
1,O=C(Nc1cccc(-c2nc3ccccc3[nH]2)c1)c1ccc(C(=O)Nc2cccc(-c3nc4ccccc4[nH]3)c2)cc1,7.06% (inactive)
2,O=C(CSc1ccc(-c2ccc(-n3cccn3)cc2)nn1)Nc1ccc([N+](=O)[O-])cc1,2.63% (inactive)
3,CN(C)S(=O)(=O)c1ccc(C(=O)NCCN=C2NS(=O)(=O)c3ccccc32)cc1,8.9% (inactive)
4,C=C(C)C(=O)Nc1cccc(C2=NOC3(C2)C[C@H](C(N)=O)N(C(=O)C(c2ccccc2)c2ccccc2)C3)c1 (stereo partly specified),7% (inactive)
5,O=C(CCc1ccccc1)NNC(=O)c1ccc(Br)cc1,-7.61% (inactive)
6,Cc1ccc(Nc2nc(CSc3nnc(-c4ccncc4)n3-c3ccccc3C)cs2)cc1,11.6% (inactive)
7,O=C(CN1C(=O)C2C3C=CC(C3)C2C1=O)NCCc1ccccc1Cl (stereo unspecified),-3.43% (inactive)
8,COc1ccccc1OCC(=O)Nc1c2c(nn1-c1ccc(F)cc1)CS(=O)(=O)C2,9.44% (inactive)
9,CC1COc2ccccc2N1C(=O)c1cccnc1Cl (stereo unspecified),0.54% (inactive)
10,CC(C)OCCCNC(=S)N1CCC(C(=O)c2ccc3c(c2)OCCO3)CC1,3.57% (inactive)
11,Brc1ccc(/C=N/N2CCN(C3c4ccccc4-c4ccccc43)CC2)s1,-2.39% (inactive)
12,COc1ccc2c(c1)CCNC2Cc1ccc(OC)c(O)c1 (stereo unspecified),-0.08% (inactive)
13,COc1ccc(C2CC(c3ccccc3)Nc3ncnn32)cc1 (stereo unspecified),-9.02% (inactive)
14,Cc1ccc(S(=O)(=O)N2CCOCC2)cc1C(=O)NC(=S)N(Cc1ccccc1)C(C)C,3.5% (inactive)
15,COc1ccc(S(=O)(=O)N2CCCCC2)cc1NC(=O)c1cc([N+](=O)[O-])ccc1N1CCOCC1,4.4% (inactive)
16,N#CC1(C#N)C(C(=O)C23CC4CC(CC(C4)C2)C3)C12CCOCC2 (stereo unspecified),-0.76% (inactive)
17,O=[N+]([O-])c1ccc2nc(-c3ccccn3)[nH]c2c1,5.13% (inactive)
18,CCOCCc1c(O)nc(SCC(=O)NCc2ccco2)[nH]c1=O,-8.32% (inactive)
19,CCOCCCNC(=O)c1c[nH]c2cc(C)ccc2c1=O,8.21% (inactive)
20,CC(C)N1CCC(NC(=O)Nc2ccccc2)CC1,-6.69% (inactive)
21,CC(=O)CCC(=O)c1ccc2ccccc2c1,15% (inactive)

# Reference: PubChem BioAssay AID504616 (Sanford-Burnham Center for Chemical Genomics, 2011)
